Measurements: PubChem BioAssay (NCI)
The panel holds about 79,000 compounds, 15% with a hit somewhere; the sample as a whole holds those more often. Active and inactive are the calls of the source. Cut-off read from the data, not from the text of the source: active = growth inhibition above about 70%; inactive = the rest.

Tests used:
[1] = NCI Yeast Anticancer Drug Screen. Data for the rad50 strain (AID 155);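 note: 0% = growth of vehicle-only cultures of the same strain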; details: S. cerevisiae rad50 strain growth inhibition, hits give high values; at 50.0 µM unless noted
How it was run: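 DNA repair mutant yeast, compound exposure, growth read-out; inhibition is taken relative to vehicle.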

[2] = NCI Yeast Anticancer Drug Screen. Data for the mec2-1 strain (AID 157); details: S. cerevisiae mec2-1 strain, hits give high values; at 50.0 µM unless noted
How it was run: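 Each compound was tested on mec2-1 yeast, a strain altered in DNA damage repair or cell cycle control. Growth inhibition is reported relative to vehicle.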

[3] = NCI Yeast Anticancer Drug Screen. Data for the sgs1 mgt1 strain (AID 161);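 note: 0% = growth of cultures given vehicle only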; details: S. cerevisiae sgs1 mgt1 strain, hits give high values; at 50.0 µM unless noted
How it was run: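 Genetically altered yeast, compound exposure, growth inhibition relative to vehicle.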

[4] = NCI Yeast Anticancer Drug Screen. Data for the cln2 rad14 strain (AID 165);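 note: 0% = growth equal to vehicle treated cultures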; details: S. cerevisiae cln2 rad14 strain, hits give high values; at 50.0 µM unless noted
How it was run: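 Test compounds were added to cln2 rad14 yeast cultures; inhibition of growth was then determined by comparison with vehicle treatment.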

[5] = NCI Yeast Anticancer Drug Screen. Data for the bub3 strain (AID 167); details: S. cerevisiae bub3 mutant strain, hits give high values; at 50.0 µM unless noted
How it was run: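 In this screen, a yeast mutant lacking normal mitotic checkpoint function is challenged with compound. Relative growth versus vehicle gives the inhibition value.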

[6] = NCI Yeast Anticancer Drug Screen. Data for the mlh1 rad18 strain (AID 175); details: S. cerevisiae mlh1 rad18 strain growth inhibition, hits give high values; at 50.0 µM unless noted
How it was run: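 Inhibition values reflect reduced growth of mutant yeast versus vehicle-treated controls following compound exposure; the mutations affect DNA damage repair.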

Measured: growth inhibition

CC(C)(O)C[N+](=O)[O-]
inactive: [1] 5.85% | [2] -1.8% | [3] 0.85% | [4] -7.7% | [5] 0% | [6] 3.05%

CCOC(Cn1ccc[n+]1CC(=O)c1ccccc1)OCC
inactive: [1] 0.9% | [2] -5.25% | [3] -10.8% | [4] -21.6% | [5] -5.75% | [6] 9.1%

CC(=O)Oc1ccc(N2CC=C(c3ccccc3)CC2)cc1
inactive: [1] -6.7% | [2] -13.5% | [3] -9.75% | [4] -8.35% | [5] -9.45% | [6] -4.45%

CC1CC(C)OC(c2ccccc2Cl)O1 (stereo not given)
inactive: [1] 24.6% | [2] 12.4% | [3] 6.3% | [4] -8.1% | [5] 12.7% | [6] 25%

C=CCCCC12CCCc3cccc(c31)NC2=O (stereo not given)
inactive: [1] 48.7% | [2] 17.4% | [3] 24.8% | [4] 48% | [5] 46.5% | [6] 34.6%

CCCC(=O)N(CCC(C)C)c1ccccc1
inactive: [1] -12.6% | [2] 6.3% | [3] 2.45% | [4] 9.9% | [5] -9.25% | [6] -7.8%

CC(=O)NC(C)c1ccccc1 (stereo not given)
inactive: [1] -4.75% | [2] 40.1% | [3] 15.3% | [4] -11.9% | [5] -1.55% | [6] 3.3%

COc1cc(OC)c2c(c1)C(C)(C)CCC2(C)C
inactive: [1] 9.2% | [2] 2.9% | [3] -7.45% | [4] -23.4% | [5] 16.2% | [6] 4.4%

COc1ccc(/C=N/NS(=O)(=O)c2ccc(NC(C)=O)cc2)cc1
inactive: [1] -15.2% | [2] -30.1% | [3] 16.4% | [4] 22.8% | [5] -21.8% | [6] -9.15%

C#CCOC(=O)c1ccccc1
inactive: [1] 1.15% | [2] -5.15% | [3] 0.6% | [4] -24.2% | [5] 3.5% | [6] 0%

Oc1ccc(C(Cc2ccccc2)NCc2ccccc2)cc1 (stereo not given)
inactive: [1] -8.15% | [2] 14.6% | [3] 15.7% | [4] -12.6% | [5] 5.25% | [6] 17.9%

COc1ccc(-c2cccc(C(=O)O)c2C(=O)O)cc1OC
inactive: [1] 6.1% | [2] 20.8% | [3] 0.4% | [4] -17.2% | [5] -7.4% | [6] -10.1%

ONc1ccc2c(c1)C1C(C3C2C2(Cl)C(Cl)=C(Cl)C3(Cl)C2(Cl)Cl)C2(Cl)C(Cl)=C(Cl)C1(Cl)C2(Cl)Cl (stereo not given)
inactive: [1] 35.8% | [2] 13.6% | [3] 7.55% | [4] 19.6% | [5] 24.9% | [6] 24.6%

CCCC(C)C(=O)OCc1ccccc1 (stereo not given)
inactive: [1] 16.6% | [2] -9.5% | [3] 5.35% | [4] -13.7% | [5] 6.7% | [6] 5%

O=[N+]([O-])/C=C/c1cn(CCCCCCCCCCCCn2cc(/C=C/[N+](=O)[O-])c3ccccc32)c2ccccc12
inactive: [1] -1.5% | [2] -24.6% | [3] -3.9% | [4] 6.45% | [5] -19.4% | [6] -13.6%

CCS(=O)(=O)c1ccc(NC(=O)OC2CCC3(C)C(=CCC4C3CCC3(C)C(C(C)CCCC(C)C)CCC43)C2)cc1 (stereo not given)
inactive: [1] 21.5% | [2] 6.15% | [3] 10.2% | [4] 20.4% | [5] -3.25% | [6] 3.65%

c1ccc(CNc2nn[nH]n2)cc1
inactive: [1] 2.65% | [2] 5.1% | [3] -5.9% | [4] -20.6% | [5] 4.2% | [6] 9%

CCN(CC)/N=C/c1cc([N+](=O)[O-])ccc1O
inactive: [1] 24.9% | [2] 5.4% | [3] -6.85% | [4] -50.9% | [5] 2.9% | [6] 15.7%

CN(C)c1ccc(C2NC(=S)NC3=C2CCCC3)cc1 (stereo not given)
inactive: [1] -15.1% | [2] -15.6% | [3] 5% | [4] -20.6% | [5] 22.8% | [6] 14.6%

C(=Nc1cccc2ccccc12)c1cccs1
inactive: [1] -8.95% | [2] -4.85% | [3] 2.6% | [4] -19% | [5] 0.25% | [6] -19.8%

CCC(C)C(O)C(C)C (stereo not given)
inactive: [1] 11.3% | [2] -18.1% | [3] -15.6% | [4] 13.6% | [5] -4.6% | [6] 21.8%

CC(=O)Nc1ccc(-c2nnc(SCC(=O)Nc3cccc([N+](=O)[O-])c3)o2)cc1
inactive: [1] -2% | [2] 5.15% | [3] 15.6% | [4] -17.5% | [5] -10.7% | [6] 0.4%

CC(C)N1C(=O)c2cccc(Cl)c2C1=O (tested in a mixture with another compound)
inactive: [1] 10.8% | [2] 4.1% | [3] 37.3% | [4] 37.6% | [5] -7.85% | [6] 1.4%

CCOc1nc(=O)n(C2OC(CO)C(O)C2O)s1 (stereo not given)
inactive: [1] 26.4% | [2] -1.35% | [3] -3.7% | [4] -34.1% | [5] -5.65% | [6] 2.5%

Cc1ccc(C)c(N=Nc2c(C)nc(N)nc2C)c1
inactive: [1] 1.8% | [2] -10.2% | [3] -9.45% | [4] -34.2% | [5] -22.1% | [6] -3.05%

O=c1c2cc3c(=O)n4c(cc(-c5ccccc5)c5cc(Cl)ccc54)nc3cc2nc2cc(-c3ccccc3)c3cc(Cl)ccc3n12
inactive: [1] 14.2% | [2] 5.55% | [3] 18.9% | [4] 14.2% | [5] -1.05% | [6] -9.7%

CCN(CC)CCNc1c(OC)c(OC)cc2nccnc12
inactive: [1] 9.85% | [2] 9.7% | [3] 30.9% | [4] 2.85% | [5] 0.2% | [6] -1.75%

COC(=O)Nn1c(C)c(C(=O)OC)c(C(=O)Nc2ccccc2)c1-c1ccccc1
inactive: [1] 6.1% | [2] -3% | [3] -5.2% | [4] -1.45% | [5] 5.05% | [6] 23.5%

NC(=O)C1(N2CCCCC2)CCNCC1
inactive: [1] 7.85% | [2] -16.5% | [3] -8.2% | [4] 6.9% | [5] -5.45% | [6] 3.95%

CC(C)CC(NC=O)C(=O)O (stereo not given)
inactive: [1] 11.2% | [2] 1.85% | [3] -0.4% | [4] 9.45% | [5] -0.3% | [6] 8.35%

CCCCNC(=O)/C(=C\c1ccc(OC)c(OC)c1)NC(=O)c1ccccc1
inactive: [1] -63.5% | [2] -55.3% | [3] -34.4% | [4] -1.75% | [5] -35% | [6] -21.6%

CCOC(=O)C(C#N)(CC(=O)OC)C(c1cccc2ccccc12)c1cccc2ccccc12 (stereo not given)
inactive: [1] 10.9% | [2] -12.7% | [3] 12.7% | [4] 21% | [5] -7.15% | [6] 13.8%

Cc1ccccc1-c1nc2c(N)nc(N)nc2nc1N
inactive: [1] -4.2% | [2] -12.8% | [3] -23.6% | [4] -18.9% | [5] -36.9% | [6] -62%

CS1(C)=Nc2c([N+](=O)[O-])cc([N+](=O)[O-])cc2S(=O)(=O)N=1
inactive: [1] -9.9% | [2] -12.1% | [3] -1.3% | [4] -15.9% | [5] -5% | [6] 6.55%

CCOc1ccccc1N=Nc1c(-c2ccccc2)nn(C(=O)CC(=O)Nc2cccc(Cl)c2)c1-c1ccccc1
inactive: [1] 12.6% | [2] -13.9% | [3] 40.9% | [4] 9.2% | [5] 26.2% | [6] 22.2%

CC(=O)OCC(C)(O)C#N (stereo not given)
inactive: [1] -19.8% | [2] -0.2% | [3] 11.3% | [4] 4.05% | [5] -5.35% | [6] -22.6%

COc1ccc(/C(C)=C\C(=O)O)cc1
inactive: [1] -1.95% | [2] -3.2% | [3] -9.55% | [4] -43.2% | [5] -40% | [6] 7.15%

CCCc1cc2c(cc1CC#N)OCO2
inactive: [1] -5.65% | [2] 19.4% | [3] -9.85% | [4] 2.4% | [5] -3.25% | [6] 17.6%

C=C1C=C2CCC3C(CCC4(C)C(C(C)CCCC(C)C)CCC34)C2(C)CC1 (stereo not given)
active: [1] 82.5% | [3] 84.9% | [6] 74.2%
inactive: [2] 57.6% | [4] 60.6% | [5] 28.2%

CC(=O)Nc1cc(Cl)ccc1F
inactive: [1] 14.1% | [2] -6.15% | [3] 12.4% | [4] -7.1% | [5] -0.7% | [6] 17.9%
